# Data taken from PubChem BioAssay (NCATS).
# Values joined by “and” are separate entries in the source; they are usually repeats but may differ in a detail not shown here. Identical values can stand only once. Inconclusive results are not listed. Some compounds were tested as several samples or in several runs, with calls that do not always agree. The list shows a part of the results. Where a call stands in place of a potency, no number is given. Active and inactive are the calls of the source. Unless noted, the call rests on the fitted dose curve; in most records, active means well fitted curve in the direction sought with a large enough effect; inconclusive means small, poorly fitted or top-dose-only effect, or another doubt; inactive means no such curve, though single readings can be large; an effect the other way counts as inactive or inconclusive.
# What was measured:
# [1] = target: RecQ-like DNA helicase BLM (Homo sapiens) (UniProt P54132); assay: qHTS Validation Assay for Inhibitors of Bloom's syndrome helicase (BLM) (AID 2364); further: potency means the concentration at half of the fitted maximal effect
# Outline: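 BLM 50 nM in 25 mM Tris-HCl pH 8.0, 5 mM NaCl, 2 mM MgCl2, 1 mM DTT, 0.01% Tween-20, 2.5 ug/ml poly(dI-dC); 15 min cpd preinc, RT. Start: 200 nM forked DNA + 2 mM ATP (final). TAMRA read, 2 reads 2 h apart.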
# [2] = Cytometric Cell-Based qHTS for Inhibitors of the mTORC1 Signaling Pathway in MEF (Tsc2-/-, p53-/-) Cells (AID 2660);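 further: percent of cells above a phospho-rpS6 to PI ratio cutoff in each well; series mostly up to about 38 µM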
# Outline: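 Readout: Alexa-488 phospho-rpS6 (Ser235/236) intensity divided by PI intensity, thresholded against 7.5 nM rapamycin wells and reported as % positive cells. PI cell count served as the viability measure. Compound exposure was 24 hrs at 37 degree Celsius.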
# [3] = High Content Imaging Cell-Based qHTS for Inhibitors of the mTORC1 Signaling Pathway in MEF (Tsc2-/-, p53-/-) Cells (AID 2666);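 further: percent of cells scored positive for phospho-rpS6 Ser235/236 immunostaining by imaging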
# Outline: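 Read-out: % positive cells per well, with thresholds from highest- and lowest-signal wells, based on phospho-rpS6 (Ser235/236) intensity normalized to Hoechst nuclear stain. Cells: Tsc2-/-, p53-/- MEFs carrying empty vector; compound 24 hrs, 37 degree Celsius.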
# [4] = High Content Imaging Cell-Based qHTS for Inhibitors of the mTORC1 Signaling Pathway in MEF Cells (AID 2667); further: potency means the concentration at half of the fitted maximal effect
# Outline: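 MEF (Tsc2-/-, p53-/-, WT Tsc2 re-expressed); cpd 24 h, 37 °C; PFA fix; Alexa-488 anti-p-rpS6 Ser235/236, PI, Hoechst; IN Cell imaging; Hoechst/Alexa-488 intensity ratio; % active cells, thresholds set from rapamycin and DMSO wells.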
# [5] = Validation screen for small molecules that induce DNA re-replication in MCF 10A normal breast cells (AID 463097); further: nearly all actives have a fitted effect of over 60% in size; further: potency means the concentration at half of the fitted maximal effect
# Outline: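 Read-out is Hoechst total nuclear intensity by fluorescence scanning imager, flagging increased high-DNA-content nuclei. Compounds were incubated with MCF 10A cells for 48 hr (37 C, 5% CO2) before 40 min staining.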
# [6] = target: Ubiquitin carboxyl-terminal hydrolase 2 (Homo sapiens) (UniProt O75604); assay: qHTS Validation Assay for Inhibitors of Ubiquitin-specific Protease USP2a Using CHOP2 as the Reporter (AID 463106)
# Outline: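 USP2 core (10nM final) was preincubated with compound for 30min at RT in 20mM Tris-HCl pH 8.0, 2mM CaCl2, 2mM beta-mercaptoethanol, 0.05% CHAPS. Ub-CHOP2 and reporter substrate (25nM each) were added, and fluorescence (Ex 485/Em 531nm) was read after 60min.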
# [7] = target: DNA polymerase III PolC-type (Bacillus subtilis (strain 168)) (UniProt P13267); assay: qHTS Validation Assay for the Inhibitors of DNA Replication in Gram-Positive Bacteria (AID 485295); further: potency means the concentration at half of the fitted maximal effect
# Outline: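 Double-stranded DNA product detected by PicoGreen fluorescence after EDTA quench. Compound incubated with B. subtilis holoenzyme (PolC, beta subunit, SSB, primase) before substrate addition; primed replication of M13Gori with dNTPs and NTPs at room temperature; DMSO defines 0% inhibition.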
# [8] = target: Tumor susceptibility gene 101 protein (Homo sapiens) (UniProt Q99816); assay: qHTS Validation Assay for Iinhibitors of HIV-1 Budding by Blocking the Interaction of PTAP/TSG101 (AID 485342; calls by dose curve)
# Outline: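 Fluorescence polarization of 50 nM FITC-PTAP peptide bound to 10 uM Tsg101 binding domain was read after 20 min room-temperature incubation with compounds, in 10 mM HEPES pH 7.5, 0.15 M NaCl, 0.01% Tween 20.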
# [9] = target: Beta-2 adrenergic receptor (Homo sapiens) (UniProt P07550); assay: qHTS validation assay of beta-arrestin-biased ligands of beta2-adrenergic receptor (AID 485366)
# Outline: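 Tango cells (recombinant beta2-AR with recombinant beta-arrestin; recruitment releases tTA driving luciferase) were treated with compounds titrated up to 46 microM for 18 hr at 37 degrees C. Luminescence gave %Activity, and concentration-response curves were curve-classified.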
# [10] = Quantitative high throughput screen for delayed death inhibitors of the malarial parasite plastid, 96 hour incubation (AID 488745); further: nearly all actives have a fitted effect of over 70% in size; further: potency means the concentration at half of the fitted maximal effect
# Outline: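 Growth of reporter-bearing P. falciparum in red cells is measured after 96 h with compound, covering two erythrocytic cycles. Luminescence from the integrated luciferase serves as the growth signal.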
# [11] = target: Thioredoxin reductase 1, cytoplasmic (Rattus norvegicus) (UniProt O89049); assay: qHTS Assay for Substrates of Mammalian Selenoprotein Thioredoxin Reductase 1 (TrxR1) (AID 488772);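 further: NADPH fluorescence in the first read after selenite addition and not the 8 min delta; series mostly up to about 57 µM; a drop in NADPH fluorescence below the no-compound background marks a TrxR1 substrate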
# Outline: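 Quantitative HTS in Tris-HCl buffer at pH 7.5 with EDTA and Tween-20, using rat TrxR1, 400 uM NADPH and 400 uM selenite (final). A fall in initial NADPH fluorescence relative to background marked substrate behaviour.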
# [12] = target: Thioredoxin reductase 1, cytoplasmic (Rattus norvegicus) (UniProt O89049); assay: qHTS Assay for Inhibitors of Mammalian Selenoprotein Thioredoxin Reductase 1 (TrxR1) (AID 488773); details: Potency: inhibition; further: nearly all actives have a fitted effect of over 40% in size; further: potency means the concentration at half of the fitted maximal effect
# Outline: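 Steps: enzyme (90 nM) plus NADPH (400 uM final), 5 min at ~22 deg C; compound added, 15 min; selenite (400 uM final) added; fluorescence followed for 8 min. Concentration-response curves derived from the normalized delta values.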
# [13] = target: Flap endonuclease 1 (Homo sapiens) (UniProt P39748); assay: qHTS Validation Assay for the Inhibitors of Human Flap endonuclease 1 (FEN1) (AID 488816); further: potency means the concentration at half of the fitted maximal effect
# Outline: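 FEN1, dispensed as a 10 nM reagent, was preincubated with pin-transferred compounds for 15 min at room temperature before substrate was added (50 nM final). Plates were read at 0 and 15 min, and a four-parameter Hill equation was fitted to the concentration-response data.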
# [14] = target: M-phase phosphoprotein 8 (Homo sapiens) (UniProt Q99549); assay: qHTS Validation Assay for Inhibitors for MPP8 Chromodomain Interactions with Methylated Histone Tails (AID 488949); further: nearly all actives have a fitted effect of over 55% in size; further: potency means the concentration at half of the fitted maximal effect
# Outline: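 AlphaScreen proximity signal from streptavidin donor and Ni-chelate acceptor beads (10 ug/mL each) reported binding of MPP8 to trimethyl-K9 H3(1-18) peptide, both at 50 nM. The complex formed 30 min before a 30 min compound exposure at room temperature, in PBS pH 7.4.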
# [15] = target: Chromobox protein homolog 1 (Homo sapiens) (UniProt P83916); assay: qHTS Validation Assay for Inhibitors of HP1-beta Chromodomain Interactions with Methylated Histone Tails (AID 488953); further: nearly all actives have a fitted effect of over 50% in size; further: potency means the concentration at half of the fitted maximal effect
# Outline: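 Measured as loss of AlphaScreen luminescence from streptavidin donor and nickel acceptor beads (10 ug/mL final) bridging HP1-beta and biotin-H3(1-18)K9me3, each 50 nM. Compounds met the preassembled complex for 30 min at RT.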
# [16] = target: Methanococcus maripaludis chaperonin (MmCpn) (UniProt Q6LX38); assay: High-Throughput Screening for Modulators of Cytosolic Chaperonin Activity: MmCpn Primary Screen (AID 488978);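 further: 50 nM MmCpn enzyme hydrolysing 30 µM ATP at 37 °C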
# Outline: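 ATPase activity of 50 nM MmCpn was assayed with 30 uM ATP, 10 minutes at 37C, after a 5 min compound preincubation at room temperature. ADP production was read as HTRF emission at 590 and 665 nm.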
# [17] = qHTS Validation Assay to Find Inhibitors of Chronic Active B-Cell Receptor Signaling (AID 485345; active means well fitted curve in the direction sought with a large enough effect in the main read-out, with a control signal flat, not every such curve was filed as active)
# Outline: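 TMD8 ABC-DLBCL cells with dox-inducible green luciferase–IκBα fusion and red native luciferase; compounds 46 uM–3 nM, 4 h at 37C with doxycycline in 0.5% FBS IMDM. Green/red ratio normalized to basal and 10 uM MG-132.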
# [18] = target: ATP-dependent 6-phosphofructokinase (Trypanosoma brucei brucei) (UniProt O15648); assay: qHTS Validation Assay to Find Inhibitors of T. brucei phosphofructokinase (AID 485368); further: potency means the concentration at half of the fitted maximal effect
# Outline: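 Compounds (up to 57 uM, titration series) were pinned into substrate buffer, then 1.25 nM PFK added; after 45 min at room temperature, ADP product was quantified by ADP-Glo luminescence and concentration-response curves fitted.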
# [19] = Quantitative high throughput screen for delayed death inhibitors of the malarial parasite plastid, 48 hour incubation (AID 488752); further: nearly all actives have a fitted effect of over 65% in size; further: potency means the concentration at half of the fitted maximal effect
# Outline: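 One parasite generation (48 h, 37 C, 5% CO2) of luciferase-reporter P. falciparum in erythrocytes is run with test compound; decreased luminescence indicates inhibited growth.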
# [20] = target: Endonuclease 4 (Escherichia coli (strain K12)) (UniProt P0A6C1); assay: Counterscreen for APE1 Inhibitors: qHTS Assay for Inhibitors of Endonuclease IV (AID 2565)
# Outline: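 2 nM enzyme was preincubated with compounds for 15 min at room temperature in 50 mM Tris-HCl pH 7.5, 50 mM NaCl, 2 mM MgCl2, 1 mM DTT, 0.01% Tween-20. 50 nM THF-abasic TAMRA/BHQ-2 duplex substrate started the reaction.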
# Beta-2 adrenergic receptor (Homo sapiens), sequence (P07550 whole entry, looked up): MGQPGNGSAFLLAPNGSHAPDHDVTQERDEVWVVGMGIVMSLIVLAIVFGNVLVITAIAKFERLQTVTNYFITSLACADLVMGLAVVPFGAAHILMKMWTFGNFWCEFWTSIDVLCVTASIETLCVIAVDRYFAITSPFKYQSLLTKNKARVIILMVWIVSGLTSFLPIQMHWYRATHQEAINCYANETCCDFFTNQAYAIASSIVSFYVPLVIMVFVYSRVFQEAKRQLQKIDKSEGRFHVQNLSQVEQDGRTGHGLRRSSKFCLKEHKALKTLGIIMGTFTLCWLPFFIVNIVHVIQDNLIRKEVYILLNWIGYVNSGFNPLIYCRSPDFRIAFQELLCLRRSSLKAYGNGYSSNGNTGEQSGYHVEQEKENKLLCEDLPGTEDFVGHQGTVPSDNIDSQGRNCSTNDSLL
# Chromobox protein homolog 1 (Homo sapiens), sequence (P83916 whole entry, looked up): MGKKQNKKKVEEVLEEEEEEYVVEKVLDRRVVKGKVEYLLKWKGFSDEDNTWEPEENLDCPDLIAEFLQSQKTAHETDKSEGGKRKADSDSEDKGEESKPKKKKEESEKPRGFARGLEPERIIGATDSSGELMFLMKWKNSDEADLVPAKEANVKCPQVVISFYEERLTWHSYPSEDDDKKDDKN
# Flap endonuclease 1 (Homo sapiens), sequence (P39748 whole entry, looked up): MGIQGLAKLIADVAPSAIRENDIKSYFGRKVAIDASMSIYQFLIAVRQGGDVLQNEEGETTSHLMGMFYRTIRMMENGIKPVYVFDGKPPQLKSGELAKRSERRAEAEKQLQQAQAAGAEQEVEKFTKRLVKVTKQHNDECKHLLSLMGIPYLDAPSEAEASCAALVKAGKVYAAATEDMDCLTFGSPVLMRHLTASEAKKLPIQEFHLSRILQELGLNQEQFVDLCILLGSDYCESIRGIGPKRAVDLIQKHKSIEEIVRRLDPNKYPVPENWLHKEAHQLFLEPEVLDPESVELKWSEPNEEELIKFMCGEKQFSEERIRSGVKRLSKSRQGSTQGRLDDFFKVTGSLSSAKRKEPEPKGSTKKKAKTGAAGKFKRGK
# RecQ-like DNA helicase BLM (Homo sapiens), sequence (P54132 whole entry, looked up): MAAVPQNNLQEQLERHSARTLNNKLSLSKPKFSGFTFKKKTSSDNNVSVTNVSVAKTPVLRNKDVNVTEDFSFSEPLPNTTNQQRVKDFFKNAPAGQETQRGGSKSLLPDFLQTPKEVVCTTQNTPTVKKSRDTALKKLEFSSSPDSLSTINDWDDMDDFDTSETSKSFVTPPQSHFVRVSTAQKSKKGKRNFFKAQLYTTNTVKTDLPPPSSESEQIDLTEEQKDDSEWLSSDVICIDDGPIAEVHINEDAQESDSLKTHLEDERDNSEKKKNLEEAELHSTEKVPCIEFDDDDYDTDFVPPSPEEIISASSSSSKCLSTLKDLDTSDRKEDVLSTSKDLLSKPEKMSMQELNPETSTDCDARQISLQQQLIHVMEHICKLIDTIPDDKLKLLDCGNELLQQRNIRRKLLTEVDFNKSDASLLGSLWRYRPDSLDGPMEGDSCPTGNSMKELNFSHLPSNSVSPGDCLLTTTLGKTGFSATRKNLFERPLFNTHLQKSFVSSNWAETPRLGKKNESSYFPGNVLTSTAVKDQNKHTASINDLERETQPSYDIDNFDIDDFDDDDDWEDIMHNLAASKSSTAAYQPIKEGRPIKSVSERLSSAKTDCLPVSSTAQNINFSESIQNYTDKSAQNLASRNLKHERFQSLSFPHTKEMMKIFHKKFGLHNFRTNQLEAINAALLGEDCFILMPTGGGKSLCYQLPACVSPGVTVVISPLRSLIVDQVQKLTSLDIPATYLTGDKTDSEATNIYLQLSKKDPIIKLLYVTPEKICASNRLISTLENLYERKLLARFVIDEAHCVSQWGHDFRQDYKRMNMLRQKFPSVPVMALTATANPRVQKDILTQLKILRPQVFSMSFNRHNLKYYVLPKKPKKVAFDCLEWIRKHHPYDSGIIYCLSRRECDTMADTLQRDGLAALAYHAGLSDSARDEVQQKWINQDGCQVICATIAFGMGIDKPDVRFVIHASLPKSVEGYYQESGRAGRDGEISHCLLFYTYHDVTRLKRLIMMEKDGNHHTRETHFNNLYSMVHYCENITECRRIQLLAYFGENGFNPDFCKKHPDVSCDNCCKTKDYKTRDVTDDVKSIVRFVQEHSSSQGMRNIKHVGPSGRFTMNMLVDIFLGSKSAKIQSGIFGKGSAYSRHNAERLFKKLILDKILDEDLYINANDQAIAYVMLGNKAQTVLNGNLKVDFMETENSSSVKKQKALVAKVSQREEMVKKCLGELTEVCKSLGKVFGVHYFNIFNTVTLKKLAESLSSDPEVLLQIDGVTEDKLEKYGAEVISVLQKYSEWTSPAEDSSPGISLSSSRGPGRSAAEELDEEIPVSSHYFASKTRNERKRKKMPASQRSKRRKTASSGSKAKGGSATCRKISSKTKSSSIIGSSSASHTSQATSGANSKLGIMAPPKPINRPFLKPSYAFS
# Tumor susceptibility gene 101 protein (Homo sapiens), sequence (Q99816 whole entry, looked up, the tested form may be a part): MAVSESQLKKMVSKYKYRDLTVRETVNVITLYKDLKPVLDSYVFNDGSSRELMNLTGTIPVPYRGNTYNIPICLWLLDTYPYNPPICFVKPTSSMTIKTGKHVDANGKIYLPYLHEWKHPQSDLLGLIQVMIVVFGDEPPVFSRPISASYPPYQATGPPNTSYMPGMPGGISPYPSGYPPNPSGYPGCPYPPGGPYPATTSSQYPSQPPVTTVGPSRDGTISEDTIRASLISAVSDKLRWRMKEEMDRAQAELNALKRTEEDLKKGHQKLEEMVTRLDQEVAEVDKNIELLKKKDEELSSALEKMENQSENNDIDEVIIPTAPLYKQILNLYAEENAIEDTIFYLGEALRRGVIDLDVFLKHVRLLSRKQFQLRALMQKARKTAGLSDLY
# Methanococcus maripaludis chaperonin (MmCpn), sequence (Q6LX38 1-543): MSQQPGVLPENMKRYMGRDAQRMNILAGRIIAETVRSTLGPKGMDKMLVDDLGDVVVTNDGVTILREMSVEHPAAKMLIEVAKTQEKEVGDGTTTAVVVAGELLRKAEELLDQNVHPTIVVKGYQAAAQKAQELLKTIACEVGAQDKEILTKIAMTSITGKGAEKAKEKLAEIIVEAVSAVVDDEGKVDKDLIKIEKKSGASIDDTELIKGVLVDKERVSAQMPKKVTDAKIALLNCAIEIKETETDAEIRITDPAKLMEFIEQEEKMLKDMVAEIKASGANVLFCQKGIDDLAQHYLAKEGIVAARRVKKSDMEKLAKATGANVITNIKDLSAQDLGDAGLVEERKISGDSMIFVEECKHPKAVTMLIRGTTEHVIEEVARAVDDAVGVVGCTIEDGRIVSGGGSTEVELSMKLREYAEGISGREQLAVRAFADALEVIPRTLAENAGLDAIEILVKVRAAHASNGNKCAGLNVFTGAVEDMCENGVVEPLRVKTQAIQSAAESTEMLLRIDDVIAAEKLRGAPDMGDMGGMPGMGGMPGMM
# Thioredoxin reductase 1, cytoplasmic (Rattus norvegicus), sequence (O89049 whole entry, looked up): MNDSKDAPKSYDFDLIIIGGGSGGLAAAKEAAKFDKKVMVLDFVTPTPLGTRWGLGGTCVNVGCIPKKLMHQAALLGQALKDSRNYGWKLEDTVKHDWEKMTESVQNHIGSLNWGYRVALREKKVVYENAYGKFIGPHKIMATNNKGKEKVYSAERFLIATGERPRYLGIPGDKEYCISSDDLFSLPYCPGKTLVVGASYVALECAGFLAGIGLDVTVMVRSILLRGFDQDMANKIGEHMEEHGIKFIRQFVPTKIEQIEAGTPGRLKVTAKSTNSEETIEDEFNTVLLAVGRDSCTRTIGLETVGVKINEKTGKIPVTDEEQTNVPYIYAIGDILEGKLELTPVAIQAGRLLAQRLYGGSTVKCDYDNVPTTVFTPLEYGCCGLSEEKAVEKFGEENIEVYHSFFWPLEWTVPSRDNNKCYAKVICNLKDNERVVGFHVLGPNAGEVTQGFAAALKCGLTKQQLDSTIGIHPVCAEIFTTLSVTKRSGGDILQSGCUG
# ATP-dependent 6-phosphofructokinase (Trypanosoma brucei brucei), sequence (O15648 whole entry, looked up): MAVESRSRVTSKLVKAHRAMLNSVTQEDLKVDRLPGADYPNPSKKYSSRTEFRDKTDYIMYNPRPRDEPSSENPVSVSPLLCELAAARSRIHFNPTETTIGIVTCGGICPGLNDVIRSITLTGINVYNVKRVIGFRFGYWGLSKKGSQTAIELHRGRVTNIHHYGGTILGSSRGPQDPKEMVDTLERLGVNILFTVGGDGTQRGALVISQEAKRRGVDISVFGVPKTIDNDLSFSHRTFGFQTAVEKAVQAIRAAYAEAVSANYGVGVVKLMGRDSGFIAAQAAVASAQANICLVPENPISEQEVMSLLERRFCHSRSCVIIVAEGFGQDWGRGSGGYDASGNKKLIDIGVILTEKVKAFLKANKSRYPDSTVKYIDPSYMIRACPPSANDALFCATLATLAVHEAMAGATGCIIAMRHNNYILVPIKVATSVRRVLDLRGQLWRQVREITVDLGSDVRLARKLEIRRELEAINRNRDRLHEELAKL
# Ubiquitin carboxyl-terminal hydrolase 2 (Homo sapiens), sequence (O75604 whole entry, looked up): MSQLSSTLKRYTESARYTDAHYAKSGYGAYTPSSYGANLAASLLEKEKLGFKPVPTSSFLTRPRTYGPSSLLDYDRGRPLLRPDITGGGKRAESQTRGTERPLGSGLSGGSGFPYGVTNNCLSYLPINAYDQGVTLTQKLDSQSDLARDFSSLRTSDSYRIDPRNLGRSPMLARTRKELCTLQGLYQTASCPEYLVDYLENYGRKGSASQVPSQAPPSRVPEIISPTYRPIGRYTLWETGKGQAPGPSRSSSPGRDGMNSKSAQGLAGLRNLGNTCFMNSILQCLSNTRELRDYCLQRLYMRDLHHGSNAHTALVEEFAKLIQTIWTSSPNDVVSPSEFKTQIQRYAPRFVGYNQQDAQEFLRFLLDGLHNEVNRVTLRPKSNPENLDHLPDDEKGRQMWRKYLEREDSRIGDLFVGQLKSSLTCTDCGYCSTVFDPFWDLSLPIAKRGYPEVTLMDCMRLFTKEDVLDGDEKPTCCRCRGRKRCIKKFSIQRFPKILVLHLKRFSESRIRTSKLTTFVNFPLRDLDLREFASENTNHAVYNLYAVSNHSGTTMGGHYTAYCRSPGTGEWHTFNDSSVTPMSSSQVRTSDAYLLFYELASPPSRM
SMILES,Potency [1],Potency [2],Potency [3],Potency [4],Potency [5],outcome [6],Potency [7],outcome [8],outcome [9],Potency [10],outcome [11],Potency [12],Potency [13],Potency [14],Potency [15],outcome [16],Potency [17],Potency [18],Potency [19],outcome [20]
O=C1c2ccccc2-c2n[nH]c3cccc1c23,inactive,inactive,inactive,inactive,inactive,inactive,inactive,inactive,inactive,4.65 µM (active),inactive,inactive,inactive,inactive,inactive,inactive,–,–,–,–
CC1(C)C(=O)N(CCN2CCC(C(=O)c3ccc(F)cc3)CC2)c2ccccc21,–,inactive,inactive,inactive,–,inactive,inactive,inactive,inactive,–,inactive,inactive,inactive,inactive,–,inactive,–,–,–,–
O=c1c(O)c(-c2cc(O)c(O)c(O)c2)oc2cc(O)cc(O)c12,14.1 µM (active),inactive,inactive,–,inactive,–,15 µM (active),inactive,inactive,inactive,inactive,13.4 µM (active),1.5 µM (active),6.31 µM (active) and 8.44 µM (active),14.1 µM (active),inactive,inactive,3.01 µM (active),inactive,–
Cc1cc(O)c2c(c1)C(=O)c1cc(O)cc(O)c1C2=O,–,inactive,inactive,inactive,–,inactive,–,inactive,inactive,inactive,inactive,–,–,–,–,inactive,–,–,inactive,–
O=C1NC(=O)C(c2ccccc2[N+](=O)[O-])=C1Nc1ccc(O)c(Cl)c1,–,inactive,inactive,inactive,–,inactive,inactive,inactive,inactive,–,inactive,2.67 µM (active),18.9 µM (active),56.2 µM (active),35.5 µM (active),inactive,inactive,–,inactive,–
Cc1cccc(C#Cc2ccccc2)n1,–,inactive,inactive,inactive,inactive,inactive,inactive,inactive,–,–,inactive,inactive,inactive,inactive,–,inactive,inactive,–,–,–
Oc1ccc2ccccc2c1SSc1c(O)ccc2ccccc12,–,inactive,inactive,inactive,–,–,inactive,inactive,inactive,–,inactive,inactive,inactive,–,0.006 µM (active),inactive,inactive,inactive,–,–
O=C1c2c(O)cc(O)cc2OC(c2ccc(O)c(O)c2)C1O (stereo not given),–,inactive,inactive,inactive,–,inactive,inactive,inactive,inactive,–,inactive,8.44 µM (active),2.67 µM (active),inactive,0.0084 µM (active),inactive,inactive,–,inactive,–
CC(=O)O[C@H]1C(=O)[C@@]2(C)C([C@H](OC(=O)c3ccccc3)[C@]3(O)C[C@H](OC(=O)[C@H](O)[C@@H](NC(=O)c4ccccc4)c4ccccc4)C(C)=C1C3(C)C)[C@]1(OC(C)=O)CO[C@@H]1C[C@@H]2O (stereo not given in full),–,inactive,inactive,–,0.0224 µM (active),inactive,inactive,inactive,inactive,0.117 µM (active),inactive,inactive,inactive,inactive,inactive,inactive,inactive,inactive,0.117 µM (active),–
O=C(NCC1CCCCN1)c1cc(OCC(F)(F)F)ccc1OCC(F)(F)F (stereo not given),inactive,–,–,–,inactive,–,–,–,–,inactive,–,–,–,inactive,–,–,–,–,inactive,–
CCOC(=O)C(C)Oc1cccc2c(=O)n(CC(=O)Nc3ccc4c(c3)OCCO4)ccc12 (stereo not given),–,inactive,inactive,inactive,–,inactive,inactive,inactive,inactive,–,inactive,inactive,inactive,inactive,inactive,inactive,–,inactive,–,–
CN(C)CCCC1(c2ccc(F)cc2)OCc2cc(C#N)ccc21 (stereo not given),–,inactive,inactive,inactive,inactive,inactive,inactive,inactive,inactive,inactive,inactive,inactive,inactive,inactive,inactive,inactive,inactive,–,inactive,–
NCCCCNCCCN,inactive,–,–,inactive,inactive,inactive,inactive,inactive,inactive,inactive,inactive,inactive,inactive,inactive,inactive,inactive,inactive,inactive,inactive,–
C[C@H](Cc1ccc(O)c(O)c1)[C@@H](C)Cc1ccc(O)c(O)c1,–,inactive,inactive,inactive,–,inactive,–,inactive,inactive,13.1 µM (active),inactive,9.47 µM (active),0.752 µM (active),25.1 µM (active) and 23.8 µM (active),31.6 µM (active),inactive,–,–,–,–
O=Nc1c(-c2c(O)[nH]c3cc(Br)ccc23)[nH]c2ccccc12,–,–,–,2.33 µM (active),inactive,inactive,inactive,inactive,inactive,4.65 µM (active),inactive,inactive,inactive,3.55 µM (active) and 5.97 µM (active),2.82 µM (active),–,–,–,10.4 µM (active),–
O=C(c1ccccc1)c1ccc2n1CCC2C(=O)O (stereo not given),–,inactive,inactive,inactive,inactive,inactive,inactive,inactive,inactive,inactive,–,inactive,inactive,inactive,–,inactive,inactive,inactive,inactive,–
NNc1nncc2ccccc12,–,inactive,inactive,inactive,inactive,inactive,inactive,inactive,inactive,–,–,inactive,inactive,inactive,inactive,inactive,inactive,inactive,–,–
Oc1ccc(-c2nc(-c3ccc(F)cc3)c(-c3ccncc3)[nH]2)cc1,–,inactive,inactive,inactive,–,inactive,inactive,inactive,inactive,inactive,inactive,inactive,inactive,31.6 µM (active) and inactive,56.2 µM (active),inactive,–,inactive,inactive,–
CC(C)c1ccc2c(c1)c(SC(C)(C)C)c(CC(C)(C)C(=O)O)n2Cc1ccc(Cl)cc1,28.2 µM (active),inactive,inactive,inactive,10 µM (active),–,21.2 µM (active),inactive,inactive,7.38 µM (active),–,inactive,–,inactive,inactive,inactive,–,inactive,13.1 µM (active),inactive
OC(CN1CCN(c2cccc(Cl)c2)CC1)C(c1ccccc1)c1ccccc1 (stereo not given),–,inactive,inactive,inactive,–,inactive,inactive,inactive,inactive,inactive,–,inactive,inactive,inactive,–,inactive,inactive,inactive,inactive,–
